# Measurements published in publication PMC7862700, “An all-to-all approach to the identification of sequence-specific readers for epigenetic DNA modifications on cytosine”.
# What was measured:
# Experiment in all cases: DAPPL (digital affinity profiling via proximity ligation, sequencing); 10 mM Tris-HCl pH 7.5, 50 mM NaCl, 1 mM DTT, 4% glycerol, room temperature, 30 min; GST-TFs on glutathione beads, 16-mer random dsDNA library, 0.1% formaldehyde crosslink after washing; high values mean tight binding
# [1] = molecular target: T1, FLI1 (Homo sapiens, UniProt Q01543 1-452); conditions: protein: recombinant; tags: N-terminal GST; dsDNA, one strand shown
# T1 sequence: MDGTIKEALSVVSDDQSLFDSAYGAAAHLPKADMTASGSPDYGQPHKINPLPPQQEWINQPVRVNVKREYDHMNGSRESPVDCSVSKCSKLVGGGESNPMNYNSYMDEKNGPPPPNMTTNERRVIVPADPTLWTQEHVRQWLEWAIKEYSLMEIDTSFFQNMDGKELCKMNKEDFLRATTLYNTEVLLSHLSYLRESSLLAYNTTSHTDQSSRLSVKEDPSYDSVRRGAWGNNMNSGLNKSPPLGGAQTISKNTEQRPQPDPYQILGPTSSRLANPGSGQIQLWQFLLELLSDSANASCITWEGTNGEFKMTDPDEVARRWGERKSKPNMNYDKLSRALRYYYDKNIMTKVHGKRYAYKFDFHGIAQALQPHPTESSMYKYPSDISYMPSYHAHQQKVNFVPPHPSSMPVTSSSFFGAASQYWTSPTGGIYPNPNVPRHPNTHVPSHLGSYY
# In short: (§1)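 After expression in yeast as GST fusions, human transcription factors were bound to glutathione beads, DNA-barcoded and mixed with a tag-only sample. The pools were incubated with 200 nmole of a 16-mer random double-stranded DNA library in Tris/NaCl/DTT/glycerol buffer (30 min, room temperature), washed and crosslinked with 0.1% formaldehyde. Proximity ligation with BsaI/T4 ligase ran for 1 h at 37 °C, before PCR amplification and sequencing on an Illumina NextSeq500. Binding signal is a hexamer's read frequency for a factor divided by its frequency for the tag-only sample.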
# [2] = molecular target: T2, ELK1 (Homo sapiens, UniProt P19419 1-428); conditions: protein: recombinant; tags: N-terminal GST; dsDNA, one strand shown
# T2 sequence: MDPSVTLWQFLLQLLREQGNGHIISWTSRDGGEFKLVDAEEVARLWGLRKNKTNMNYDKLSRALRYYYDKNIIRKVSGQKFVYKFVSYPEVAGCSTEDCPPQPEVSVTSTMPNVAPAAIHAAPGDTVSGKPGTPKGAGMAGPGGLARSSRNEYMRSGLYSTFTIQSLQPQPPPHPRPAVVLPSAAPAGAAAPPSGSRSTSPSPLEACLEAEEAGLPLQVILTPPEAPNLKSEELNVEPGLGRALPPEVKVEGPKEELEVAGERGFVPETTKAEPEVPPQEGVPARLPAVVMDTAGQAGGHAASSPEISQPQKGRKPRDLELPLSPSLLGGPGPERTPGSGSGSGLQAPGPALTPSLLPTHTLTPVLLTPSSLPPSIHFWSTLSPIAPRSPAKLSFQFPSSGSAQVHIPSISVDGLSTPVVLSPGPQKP
# In short: as §1
# [3] = molecular target: T3, GABPA (Homo sapiens, UniProt Q06546 1-454); conditions: protein: recombinant; tags: N-terminal GST; dsDNA, one strand shown
# T3 sequence: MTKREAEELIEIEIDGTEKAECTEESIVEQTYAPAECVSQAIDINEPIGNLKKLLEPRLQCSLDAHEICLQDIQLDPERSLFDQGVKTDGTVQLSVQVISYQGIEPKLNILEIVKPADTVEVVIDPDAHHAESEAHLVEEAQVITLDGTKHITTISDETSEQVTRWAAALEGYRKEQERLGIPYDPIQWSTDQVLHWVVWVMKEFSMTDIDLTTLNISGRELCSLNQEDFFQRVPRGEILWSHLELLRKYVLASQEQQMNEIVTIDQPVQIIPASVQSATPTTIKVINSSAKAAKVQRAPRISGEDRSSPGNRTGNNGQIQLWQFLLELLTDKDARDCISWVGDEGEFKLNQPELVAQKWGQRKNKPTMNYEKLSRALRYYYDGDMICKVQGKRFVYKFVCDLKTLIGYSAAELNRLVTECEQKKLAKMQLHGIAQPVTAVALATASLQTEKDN
# In short: as §1
# [4] = molecular target: T4, ERG (Homo sapiens, UniProt P11308 1-479); conditions: protein: recombinant; tags: N-terminal GST; dsDNA, one strand shown
# T4 sequence: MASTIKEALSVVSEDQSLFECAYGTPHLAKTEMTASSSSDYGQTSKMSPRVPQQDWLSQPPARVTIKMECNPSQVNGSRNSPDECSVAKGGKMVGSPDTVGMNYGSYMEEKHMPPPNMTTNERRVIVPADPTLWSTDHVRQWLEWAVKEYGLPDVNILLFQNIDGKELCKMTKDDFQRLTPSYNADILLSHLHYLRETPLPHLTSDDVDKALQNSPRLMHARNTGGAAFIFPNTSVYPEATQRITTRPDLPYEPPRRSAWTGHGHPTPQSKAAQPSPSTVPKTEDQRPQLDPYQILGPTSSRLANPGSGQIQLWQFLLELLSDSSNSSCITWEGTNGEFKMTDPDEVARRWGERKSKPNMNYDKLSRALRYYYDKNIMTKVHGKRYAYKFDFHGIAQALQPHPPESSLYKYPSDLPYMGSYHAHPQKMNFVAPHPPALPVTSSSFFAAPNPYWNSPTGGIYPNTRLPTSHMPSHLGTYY
# In short: as §1
# [5] = molecular target: ELF1 (Homo sapiens, UniProt P32519 1-619); conditions: protein: recombinant; tags: N-terminal GST; dsDNA, one strand shown
# Sequence of ELF1 (P32519 whole entry): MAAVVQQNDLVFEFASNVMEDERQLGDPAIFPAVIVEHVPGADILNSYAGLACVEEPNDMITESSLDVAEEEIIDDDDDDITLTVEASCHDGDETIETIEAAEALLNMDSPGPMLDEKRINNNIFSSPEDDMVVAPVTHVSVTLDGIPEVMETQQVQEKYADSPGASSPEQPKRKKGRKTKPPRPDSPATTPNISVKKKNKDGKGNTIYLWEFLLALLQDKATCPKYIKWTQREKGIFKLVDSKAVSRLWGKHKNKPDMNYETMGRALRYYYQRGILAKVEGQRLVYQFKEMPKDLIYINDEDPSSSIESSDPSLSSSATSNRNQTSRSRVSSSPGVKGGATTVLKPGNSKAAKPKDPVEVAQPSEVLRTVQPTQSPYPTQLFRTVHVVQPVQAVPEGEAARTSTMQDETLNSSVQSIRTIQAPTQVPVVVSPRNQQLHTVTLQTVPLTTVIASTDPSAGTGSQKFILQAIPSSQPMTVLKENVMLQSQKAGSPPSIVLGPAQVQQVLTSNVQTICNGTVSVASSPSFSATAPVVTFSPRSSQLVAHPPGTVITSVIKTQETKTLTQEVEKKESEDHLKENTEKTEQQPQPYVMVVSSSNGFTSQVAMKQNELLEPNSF
# In short: as §1
# [6] = molecular target: T5, EHF (Homo sapiens, UniProt Q9NZC4 1-300); conditions: protein: recombinant; tags: N-terminal GST; dsDNA, one strand shown
# T5 sequence: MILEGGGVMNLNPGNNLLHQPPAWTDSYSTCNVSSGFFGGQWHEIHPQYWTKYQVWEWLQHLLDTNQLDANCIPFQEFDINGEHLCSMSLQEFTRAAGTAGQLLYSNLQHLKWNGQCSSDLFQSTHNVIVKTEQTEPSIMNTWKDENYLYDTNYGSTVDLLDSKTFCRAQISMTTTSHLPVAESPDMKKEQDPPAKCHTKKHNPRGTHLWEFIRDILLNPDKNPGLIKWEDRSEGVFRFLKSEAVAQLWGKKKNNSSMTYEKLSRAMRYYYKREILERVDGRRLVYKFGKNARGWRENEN
# In short: as §1
# [7] = molecular target: SPI1 (Homo sapiens, UniProt P17947 1-270); conditions: protein: recombinant; tags: N-terminal GST; dsDNA, one strand shown
# In short: as §1
# [8] = molecular target: SPIB (Homo sapiens, UniProt Q01892 1-262); conditions: protein: recombinant; tags: N-terminal GST; dsDNA, one strand shown
# Sequence of SPIB (Q01892 whole entry): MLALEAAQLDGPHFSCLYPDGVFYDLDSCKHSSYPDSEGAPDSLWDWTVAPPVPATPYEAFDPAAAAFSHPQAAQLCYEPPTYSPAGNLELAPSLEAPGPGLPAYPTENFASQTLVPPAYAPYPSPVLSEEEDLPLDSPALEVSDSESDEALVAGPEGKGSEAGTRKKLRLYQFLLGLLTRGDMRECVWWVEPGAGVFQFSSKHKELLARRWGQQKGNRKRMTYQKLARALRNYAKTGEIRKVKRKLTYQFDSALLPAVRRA
# In short: as §1
# [9] = molecular target: T6, ELK3 (Homo sapiens, UniProt P41970 1-407); conditions: protein: recombinant; tags: N-terminal GST; dsDNA, one strand shown
# T6 sequence: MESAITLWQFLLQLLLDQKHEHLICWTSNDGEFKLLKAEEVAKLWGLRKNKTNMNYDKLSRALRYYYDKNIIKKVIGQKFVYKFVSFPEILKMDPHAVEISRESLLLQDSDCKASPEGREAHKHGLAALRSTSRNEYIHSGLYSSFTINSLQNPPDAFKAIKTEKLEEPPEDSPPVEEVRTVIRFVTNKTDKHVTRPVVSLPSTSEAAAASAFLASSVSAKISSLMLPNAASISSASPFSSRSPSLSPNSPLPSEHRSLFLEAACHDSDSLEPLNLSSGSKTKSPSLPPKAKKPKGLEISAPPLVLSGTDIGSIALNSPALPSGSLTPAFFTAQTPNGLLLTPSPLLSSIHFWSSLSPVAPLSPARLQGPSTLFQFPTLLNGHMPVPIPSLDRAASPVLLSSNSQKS
# In short: as §1
# [10] = molecular target: T7, FEV (Homo sapiens, UniProt Q99581 1-238); conditions: protein: recombinant; tags: N-terminal GST; dsDNA, one strand shown
# T7 sequence: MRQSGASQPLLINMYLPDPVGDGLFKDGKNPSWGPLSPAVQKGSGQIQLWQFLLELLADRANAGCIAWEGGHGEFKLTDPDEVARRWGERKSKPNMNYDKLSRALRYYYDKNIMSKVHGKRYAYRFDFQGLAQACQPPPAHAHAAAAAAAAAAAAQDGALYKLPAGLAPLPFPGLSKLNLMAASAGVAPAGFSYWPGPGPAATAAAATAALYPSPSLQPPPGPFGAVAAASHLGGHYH
# In short: as §1
# [11] = molecular target: ETV5 (Homo sapiens, UniProt P41161 1-510); conditions: protein: recombinant; tags: N-terminal GST; dsDNA, one strand shown
# Sequence of ETV5 (P41161 whole entry): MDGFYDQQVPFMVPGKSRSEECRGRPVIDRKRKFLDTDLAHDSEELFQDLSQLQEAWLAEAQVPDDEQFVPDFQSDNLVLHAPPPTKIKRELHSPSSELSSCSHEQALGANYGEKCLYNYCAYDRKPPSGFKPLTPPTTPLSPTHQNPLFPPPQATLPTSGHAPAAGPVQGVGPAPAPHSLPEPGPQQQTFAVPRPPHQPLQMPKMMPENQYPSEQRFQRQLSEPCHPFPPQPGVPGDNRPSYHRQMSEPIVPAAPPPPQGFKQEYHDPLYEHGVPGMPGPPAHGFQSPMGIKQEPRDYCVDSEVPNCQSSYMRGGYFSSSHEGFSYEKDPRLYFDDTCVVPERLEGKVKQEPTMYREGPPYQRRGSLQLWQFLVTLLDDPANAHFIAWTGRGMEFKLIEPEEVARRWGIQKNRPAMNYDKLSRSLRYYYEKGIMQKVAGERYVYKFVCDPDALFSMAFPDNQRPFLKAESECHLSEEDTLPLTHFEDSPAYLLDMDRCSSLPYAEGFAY
# In short: as §1
# [12] = molecular target: HSF1 (Homo sapiens, UniProt Q00613 1-529); conditions: protein: recombinant; tags: N-terminal GST; chain copies: 3; dsDNA, one strand shown
# Sequence of HSF1 (Q00613 whole entry): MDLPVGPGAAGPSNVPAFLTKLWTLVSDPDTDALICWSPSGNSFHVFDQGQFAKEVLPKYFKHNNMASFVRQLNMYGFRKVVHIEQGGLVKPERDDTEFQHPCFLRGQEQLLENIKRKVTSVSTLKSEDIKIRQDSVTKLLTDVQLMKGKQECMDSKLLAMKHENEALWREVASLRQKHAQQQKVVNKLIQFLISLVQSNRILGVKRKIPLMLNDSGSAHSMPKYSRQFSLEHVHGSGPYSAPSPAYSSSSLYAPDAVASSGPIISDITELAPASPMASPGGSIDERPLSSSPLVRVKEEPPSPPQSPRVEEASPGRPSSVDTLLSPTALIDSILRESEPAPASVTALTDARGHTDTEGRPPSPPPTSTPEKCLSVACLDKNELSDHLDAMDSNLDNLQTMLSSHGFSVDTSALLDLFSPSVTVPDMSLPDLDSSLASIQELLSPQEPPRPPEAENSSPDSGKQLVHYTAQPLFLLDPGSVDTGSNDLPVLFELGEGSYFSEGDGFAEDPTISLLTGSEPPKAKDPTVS
# In short: as §1
# [13] = molecular target: T8, SPIC (Homo sapiens, UniProt Q8N5J4 1-248); conditions: protein: recombinant; tags: N-terminal GST; dsDNA, one strand shown
# T8 sequence: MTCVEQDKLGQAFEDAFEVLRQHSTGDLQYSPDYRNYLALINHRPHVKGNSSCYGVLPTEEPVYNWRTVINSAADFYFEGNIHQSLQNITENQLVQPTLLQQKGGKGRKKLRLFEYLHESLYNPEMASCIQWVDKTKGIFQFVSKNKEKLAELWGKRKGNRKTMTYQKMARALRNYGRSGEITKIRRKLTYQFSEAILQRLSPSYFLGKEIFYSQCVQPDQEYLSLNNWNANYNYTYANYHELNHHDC
# In short: as §1
# [14] = molecular target: ELF4 (Homo sapiens, UniProt Q99607 1-663); conditions: protein: recombinant; tags: N-terminal GST; dsDNA, one strand shown
# Sequence of ELF4 (Q99607 whole entry): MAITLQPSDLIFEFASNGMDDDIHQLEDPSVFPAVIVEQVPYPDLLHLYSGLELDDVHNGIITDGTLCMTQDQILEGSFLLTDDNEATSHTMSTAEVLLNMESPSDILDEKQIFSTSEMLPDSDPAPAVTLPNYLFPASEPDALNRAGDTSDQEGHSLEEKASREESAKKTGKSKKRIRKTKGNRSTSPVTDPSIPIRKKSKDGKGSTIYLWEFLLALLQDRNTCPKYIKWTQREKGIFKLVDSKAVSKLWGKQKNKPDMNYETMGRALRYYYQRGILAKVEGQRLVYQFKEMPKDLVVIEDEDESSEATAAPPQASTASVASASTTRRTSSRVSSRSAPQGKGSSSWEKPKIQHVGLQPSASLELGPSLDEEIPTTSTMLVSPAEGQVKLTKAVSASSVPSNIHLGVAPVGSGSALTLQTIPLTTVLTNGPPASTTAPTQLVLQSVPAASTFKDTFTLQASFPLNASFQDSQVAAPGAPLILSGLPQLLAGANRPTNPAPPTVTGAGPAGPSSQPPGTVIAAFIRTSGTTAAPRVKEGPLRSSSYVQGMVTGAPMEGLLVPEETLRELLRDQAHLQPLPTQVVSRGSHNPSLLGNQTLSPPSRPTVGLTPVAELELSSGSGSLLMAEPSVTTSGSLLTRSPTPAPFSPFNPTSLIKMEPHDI
# In short: as §1
# [15] = molecular target: T9, ELK4 (Homo sapiens, UniProt P28324-2 1-405); conditions: protein: recombinant; tags: N-terminal GST; dsDNA, one strand shown
# T9 sequence: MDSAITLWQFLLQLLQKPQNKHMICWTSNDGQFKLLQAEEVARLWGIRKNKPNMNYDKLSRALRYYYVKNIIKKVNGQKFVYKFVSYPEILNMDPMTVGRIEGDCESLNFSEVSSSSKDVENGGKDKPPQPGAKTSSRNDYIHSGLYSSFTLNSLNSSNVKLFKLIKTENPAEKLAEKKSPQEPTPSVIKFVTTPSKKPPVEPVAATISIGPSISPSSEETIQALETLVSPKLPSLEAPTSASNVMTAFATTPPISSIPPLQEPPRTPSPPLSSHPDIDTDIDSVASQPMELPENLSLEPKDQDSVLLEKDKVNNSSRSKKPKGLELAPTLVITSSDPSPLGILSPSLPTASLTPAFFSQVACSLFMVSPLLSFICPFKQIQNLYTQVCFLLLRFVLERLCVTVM
# In short: as §1
# [16] = molecular target: T10, ETV2 (Homo sapiens, UniProt O00321 1-342); conditions: protein: recombinant; tags: N-terminal GST; dsDNA, one strand shown
# T10 sequence: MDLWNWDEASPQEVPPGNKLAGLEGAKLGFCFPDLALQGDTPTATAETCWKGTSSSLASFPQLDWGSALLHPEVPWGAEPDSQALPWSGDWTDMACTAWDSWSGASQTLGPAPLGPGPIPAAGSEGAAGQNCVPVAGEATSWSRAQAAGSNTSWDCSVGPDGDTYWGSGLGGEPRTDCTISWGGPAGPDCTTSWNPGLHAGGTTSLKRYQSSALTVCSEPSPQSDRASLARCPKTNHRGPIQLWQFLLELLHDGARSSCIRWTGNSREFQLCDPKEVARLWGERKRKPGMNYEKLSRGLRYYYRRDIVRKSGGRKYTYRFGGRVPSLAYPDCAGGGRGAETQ
# In short: as §1
# [17] = molecular target: T11, ELF3 (Homo sapiens, UniProt P78545 1-371); conditions: protein: recombinant; tags: N-terminal GST; dsDNA, one strand shown
# T11 sequence: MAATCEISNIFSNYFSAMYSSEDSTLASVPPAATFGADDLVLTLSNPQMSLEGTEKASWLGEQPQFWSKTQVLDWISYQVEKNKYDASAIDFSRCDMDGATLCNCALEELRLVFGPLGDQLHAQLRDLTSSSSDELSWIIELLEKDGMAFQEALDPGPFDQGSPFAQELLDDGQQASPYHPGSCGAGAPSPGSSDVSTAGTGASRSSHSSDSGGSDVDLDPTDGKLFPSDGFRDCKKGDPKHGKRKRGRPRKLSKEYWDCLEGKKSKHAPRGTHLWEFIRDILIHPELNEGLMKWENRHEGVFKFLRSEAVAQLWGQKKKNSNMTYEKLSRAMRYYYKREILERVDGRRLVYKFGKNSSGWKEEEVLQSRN
# In short: as §1
# [18] = molecular target: CRX (Homo sapiens, UniProt O43186 1-299); conditions: protein: recombinant; tags: N-terminal GST; dsDNA, one strand shown
# Sequence of CRX (O43186 whole entry): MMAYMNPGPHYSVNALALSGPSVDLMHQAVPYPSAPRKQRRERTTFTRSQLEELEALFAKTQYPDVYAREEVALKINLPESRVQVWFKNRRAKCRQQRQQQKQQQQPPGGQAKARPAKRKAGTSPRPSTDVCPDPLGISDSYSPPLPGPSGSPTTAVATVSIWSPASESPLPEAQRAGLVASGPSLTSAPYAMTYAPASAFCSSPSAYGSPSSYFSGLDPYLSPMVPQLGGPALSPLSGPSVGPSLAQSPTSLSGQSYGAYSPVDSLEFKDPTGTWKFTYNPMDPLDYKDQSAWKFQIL
# In short: as §1
# [19] = molecular target: ETV1 (Homo sapiens, UniProt P50549 1-477); conditions: protein: recombinant; tags: N-terminal GST; dsDNA, one strand shown
# Sequence of ETV1 (P50549 whole entry): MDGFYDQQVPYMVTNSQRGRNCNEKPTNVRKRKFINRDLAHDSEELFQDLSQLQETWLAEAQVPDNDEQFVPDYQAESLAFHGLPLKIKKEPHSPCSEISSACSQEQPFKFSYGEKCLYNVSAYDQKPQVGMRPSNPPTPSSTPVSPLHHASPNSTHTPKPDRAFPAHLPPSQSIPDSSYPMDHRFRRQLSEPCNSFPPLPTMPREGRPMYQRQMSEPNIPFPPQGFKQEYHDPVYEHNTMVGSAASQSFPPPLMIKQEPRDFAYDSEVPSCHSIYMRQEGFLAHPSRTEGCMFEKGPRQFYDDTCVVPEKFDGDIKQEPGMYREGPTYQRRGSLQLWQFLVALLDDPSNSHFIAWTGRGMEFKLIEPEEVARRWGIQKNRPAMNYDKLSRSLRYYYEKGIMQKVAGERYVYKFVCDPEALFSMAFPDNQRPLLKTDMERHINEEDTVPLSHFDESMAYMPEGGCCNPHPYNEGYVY
# In short: as §1
sequence,measurement,setting,value
TACGGC,binding signal,[1],"1.18 fold enrichment (6-mer frequency, TF over GST control)"
same,binding signal,[2],"1.25 fold enrichment (6-mer frequency, TF over GST control)"
same,binding signal,[3],"1.23 fold enrichment (6-mer frequency, TF over GST control)"
same,binding signal,[4],"1.24 fold enrichment (6-mer frequency, TF over GST control)"
same,binding signal,[5],"1.18 fold enrichment (6-mer frequency, TF over GST control)"
same,binding signal,[6],"1.2 fold enrichment (6-mer frequency, TF over GST control)"
same,binding signal,[7],"1.18 fold enrichment (6-mer frequency, TF over GST control)"
same,binding signal,[8],"1.25 fold enrichment (6-mer frequency, TF over GST control)"
same,binding signal,[9],"1.16 fold enrichment (6-mer frequency, TF over GST control)"
same,binding signal,[10],"1.15 fold enrichment (6-mer frequency, TF over GST control)"
same,binding signal,[11],"1.15 fold enrichment (6-mer frequency, TF over GST control)"
same,binding signal,[12],"1.02 fold enrichment (6-mer frequency, TF over GST control)"
same,binding signal,[13],"1.05 fold enrichment (6-mer frequency, TF over GST control)"
same,binding signal,[14],"1.28 fold enrichment (6-mer frequency, TF over GST control)"
same,binding signal,[15],"1.19 fold enrichment (6-mer frequency, TF over GST control)"
same,binding signal,[16],"1.12 fold enrichment (6-mer frequency, TF over GST control)"
same,binding signal,[17],"1.14 fold enrichment (6-mer frequency, TF over GST control)"
same,binding signal,[18],"1.2 fold enrichment (6-mer frequency, TF over GST control)"
same,binding signal,[19],"1.14 fold enrichment (6-mer frequency, TF over GST control)"
